Laboratory results from the supplement of paper PMC6555819.

Experiments:
Assay in all cases: PBM binding z-score (relative to random genomic background probes); higher = stronger binding; sequences stand for … in GC…GCGATTGACAGCGTAGAATGAAGG
[1] = system: RARb homodimer (NR concentration 270 nM)
Summary of the method: (§1)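 Binding z-scores were set against random background probes. The data came from custom Agilent 4×180K protein-binding microarrays carrying double-stranded probes with 34-nt variable regions, incubated 1 h with ligand-free nuclear receptor dimers. Partner-specific antibodies detected binding, and scanned fluorescence was regression-normalized.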

[2] = system: RARg:RXRa (NR concentration 270 nM, RXRa partner concentration 90 nM)
Summary of the method: as §1

[3] = system: RARg homodimer (NR concentration 270 nM)
Summary of the method: as §1

[4] = system: RXRa DBDmut IVT, anti-RXR (DBD mutation: RXRa K156A/R161A, NR concentration 90 nM)
Summary of the method: as §1

[5] = system: RXRa homodimer (NR concentration 180 nM)
Summary of the method: as §1

[6] = system: THRa:RXRa (NR concentration 90 nM, RXRa partner concentration 90 nM)
Summary of the method: as §1

[7] = system: THRa homodimer (NR concentration 90 nM)
Summary of the method: as §1

[8] = system: VDR:RXRa (NR concentration 270 nM, RXRa partner concentration 90 nM)
Summary of the method: as §1

[9] = system: VDR homodimer (NR concentration 270 nM)
Summary of the method: as §1

| Sequence | PBM binding z-score [1] | PBM binding z-score [2] | PBM binding z-score [3] | PBM binding z-score [4] | PBM binding z-score [5] | PBM binding z-score [6] | PBM binding z-score [7] | PBM binding z-score [8] | PBM binding z-score [9] |
| --- | --- | --- | --- | --- | --- | --- | --- | --- | --- |
| ATCGAAAGGTCGAAGATGAGTATACCCACCCGAA | 2.11 | 3.48 | 3.4 | 1.35 | 3.68 | 1.56 | -0.0753 | 2.36 | 0.844 |
| CGTCCAAGGTCAATGCCAGGTCAGTGAAAGCATT | 4.92 | 7.69 | 6.75 | 3.86 | 5.27 | 4.71 | 3.6 | 4.96 | 3.03 |
| CCAGACAGGTGAGAGGGTAACTCAGCCTCGATTA | 1.02 | 0.576 | 0.626 | -0.231 | 0.666 | 0.388 | 0.0769 | -0.0785 | 0.287 |
| TCTCGGAGGACACGAAGATCAGAGCTTTCCAGAG | 0.193 | 0.499 | 1.05 | 0.0261 | 0.273 | 1.1 | 0.242 | -0.165 | -0.899 |
| CCTACTGGGCCAATGGTCATTGATTCCAATGCTC | 0.0691 | -0.0352 | 0.182 | -0.608 | -0.164 | -0.527 | -0.561 | -0.314 | -0.711 |
| AGAATGAGGTTTTTAAGATCAGGGAATTGCGGTC | -0.159 | -0.0419 | -0.355 | 0.351 | 0.0313 | 0.216 | -0.0732 | -0.0674 | -0.068 |
| CGTCCAAGGTCATAGCAGGTCAGTGAAGACAGAT | 4.65 | 6.19 | 6.53 | 3.91 | 5.72 | 4.99 | 2.79 | 5.93 | 3.76 |
| CCTCCTGGGCCAAAGGTCATTGATTCCAATGCTC | 4.24 | 5.81 | 4.61 | 0.646 | 6.35 | 3.17 | 0.804 | 4.75 | 2.32 |
| CCTAGCAGGCCAATCTGAGTCACTCAAGGCTTGA | -0.614 | -0.539 | -0.118 | 0.122 | -0.769 | -0.175 | -0.499 | -0.947 | -0.793 |
| TGTCAAAGTTCAAAGGTAAAGTAAGTATCCACAC | 3.74 | 6.33 | 6.06 | 4.16 | 7 | 3.08 | -0.134 | 4.88 | 3.53 |
| GCATAGAGGTAATACAAGGTGAAAGTCCGATTGT | 1.08 | 0.816 | 0.537 | 0.392 | 0.977 | 4.44 | 0.985 | 0.566 | 0.216 |
| ATATGTCGGTTAGCTGGGGTCATTCAGACTAGGC | 3.58 | 3.65 | 2.68 | 1.59 | 5.28 | 4.56 | 3.31 | 5.12 | 4.56 |
| ATACCAAGGTGATCGTGAGCTCGTTGATACTAAC | 0.153 | -0.0277 | 0.19 | -0.225 | 0.139 | 0.678 | 0.422 | -0.0163 | -0.219 |
| ATCGAAAGGTCGAGGTGGGTATAGAGAAAGGGAA | 3.07 | 4.26 | 4.29 | 1.35 | 4.24 | 2.64 | 0.668 | 3.34 | 1.09 |
| CAGCCTAGGTCGGGGCCAGTATAGGAGGAACGTT | 0.941 | 0.359 | 0.842 | -0.52 | -0.0745 | 0.171 | -0.524 | -0.53 | -0.348 |
| CTCGAAAGGCCGTGCTCAGGTGAGTATACCAAAC | 0.384 | 0.136 | 0.46 | 0.0515 | -0.297 | 1.61 | 0.381 | -0.528 | -0.249 |
| ATTGAAAGGTCGAGGTGAGTATAGAGAAAGGGAA | 3.09 | 4.26 | 4.24 | 1.13 | 4.51 | 3.18 | 1.04 | 2.87 | 1.18 |
| TCTTGTTGGTCACGGAGGTCACACACGACGGGTA | 4.67 | 5.21 | 5.01 | 1.25 | 5.34 | 3.66 | 3.03 | 6.07 | 3.59 |
| CAGCCTGGGTCAGGGCCAGTATAGGAGGAACGTT | 2.07 | 2.63 | 2.76 | -1.29 | 1.51 | 1.09 | -0.124 | 0.152 | -0.545 |
| CCGACTGGGGCAAAGGTTACCATACTCAGTACGA | 2.22 | 3.52 | 1.78 | 0.712 | 3.67 | 1.78 | -0.211 | 1.68 | -0.204 |
| CAAACTAGGTTACGAAAGGTCAAAGTCGAATGAC | 5 | 6.3 | 5.88 | 1.6 | 6.62 | 4.48 | 1.51 | 5.53 | 2.58 |
| TCGAGTAGGTTACCAATGGGGCACTCAGCTTTCT | 0.601 | 1.21 | 0.434 | 0.0606 | 0.428 | 0.0127 | -0.648 | 0.142 | -0.704 |
| ATCTCTAGGTAACCAAGTTCAGCGAATGCCGAAC | 1.63 | 1.03 | 1.06 | 0.597 | 0.733 | 1.51 | 0.797 | 4.31 | 2.79 |
| TTACCTAGGTGAAAGGTCGTTGATGCACGCCTTG | 2.24 | 3.56 | 1.38 | 0.705 | 4.66 | 3.15 | 0.624 | 2.75 | 1.19 |
| AATACAGGGTCATCGTAGGCCAGAGTGCGCACAG | 3.68 | 5.64 | 4.81 | 3.12 | 6.37 | 4.6 | 1.4 | 5.15 | 3.2 |
| CGAACGAGGGCATGAGTTGATAGCCAATGCCGAT | 0.853 | 1.34 | 1.88 | 2.3 | 1 | 1.24 | -0.039 | 1.09 | 1.56 |

| Sequence | PBM binding z-score [1] | PBM binding z-score [2] | PBM binding z-score [3] | PBM binding z-score [4] | PBM binding z-score [5] | PBM binding z-score [6] | PBM binding z-score [7] | PBM binding z-score [8] | PBM binding z-score [9] |
| --- | --- | --- | --- | --- | --- | --- | --- | --- | --- |
| TCTCGGACGACACGAAGGTCAGAGCTTTCCAGAG | 3.12 | 2.49 | 2.65 | 0.495 | 2 | 1.53 | 0.0855 | 1.2 | 0.189 |
| TCGGGTAGGTTAGTCGGGGCATTCAGCCAACATA | 1.24 | 0.503 | 0.704 | 0.58 | 0.0388 | 1.57 | 1.21 | 2.88 | 1.08 |
| TCGAGTAGGTTTGGGGCATTCAGAATGGCGTCGA | 0.408 | -0.658 | -0.913 | 0.194 | -0.158 | 0.0533 | 0.0117 | -0.0942 | -0.0123 |
| TGAATGAGGTTATAAGAACAGGGAACGTTGCAAA | -0.0181 | 1.21 | 1 | 0.468 | 1.89 | 1.62 | 0.00377 | 0.915 | 0.365 |
| TTACCAGGGTGAAAGGTCGTTGATGCACGCCTTG | 2.58 | 3.82 | 1.48 | 0.566 | 6.13 | 2.9 | 0.639 | 3.28 | 1.87 |
| TAGCCTAGGTCATTCACGGGCCAGTATAGAAAGC | 2.73 | 4.9 | 4.23 | 1.96 | 2.7 | 2.91 | 0.437 | 2.28 | 1.43 |
| TCTGCTAGGTCAACGATGGACAGCTAATCTGCTA | 2.79 | 3.82 | 4.71 | 0.955 | 2.5 | 2.86 | 0.203 | 1.21 | -0.736 |
| AATACTGGGTCACTAGGCCAGAGTAGGTACGAAT | 2.47 | 2.99 | 3.54 | 0.506 | 2.37 | 1.81 | 0.283 | 1.47 | 0.859 |
| CCTAGCAGGCCCATCTGGGTCACTCAAGGCTTGA | 1.64 | 0.5 | 0.267 | -1.2 | 0.768 | 2.23 | 0.0226 | -0.0613 | -0.0686 |
| CAAACTAGGTCCCAGAGGTCAAAGTCCGTGCGTA | 4.35 | 5.07 | 4.38 | 2.04 | 5.62 | 3.67 | 1.58 | 5.88 | 3.87 |
| GATACAGGGTCAGCTAGAGGCAAGAGTATGGAAA | 2.77 | 4.72 | 4.64 | 0.963 | 4.52 | 2.8 | 0.438 | 2.63 | 0.394 |
| CGAACTAGGTCAGAACAGGACAGTAAAGGATGAT | 2 | 2.48 | 3.35 | 0.613 | 1.27 | 3.43 | 0.235 | 0.971 | 0.325 |
| GCAGCCAGGTGAAACGCAGGTAACTCAGGGTGGC | -0.292 | 0.262 | -0.109 | -0.94 | 0.157 | 1.68 | -0.396 | -0.929 | -0.939 |
| AGTATTAGTTGAGACGAGGGCAACCGATAGGTTG | 1.37 | 0.642 | 0.922 | 0.464 | 0.65 | 2.68 | 0.356 | 0.873 | 1.53 |
| GCAGACAGGCGAAACGCAGGTAACTCAGGGTGGC | -0.842 | -0.359 | -0.272 | -0.577 | -0.167 | 0.338 | -0.81 | -0.853 | -0.974 |
| CAAACTAGATCAAGGTCAAAGTCGGTTTGTGCCA | 3.72 | 3.89 | 3.29 | 2.46 | 4.18 | 3.88 | 2.96 | 4.12 | 3.73 |
| CGAACTAGGTCATAACAGGACAGTGAAGGATGAT | 2.36 | 3.28 | 3.91 | 1.66 | 2.37 | 4.04 | 0.443 | 1.89 | 0.892 |
| GGAACGAGGGCAAAGTTGATAGGATCTGTCGACG | 1.32 | 2.19 | 1.89 | 2.92 | 2.12 | 1.36 | -0.0299 | 1.37 | 1.34 |
| TCATATAGGTAAAGGTTAAAGTCGAACGATATGA | 2 | 2.68 | 2.28 | 1.27 | 3.91 | 1.81 | -0.146 | 1.98 | 0.675 |
| GCTTGTAGATCAAGGTTAAGGAAGACTAAGCTAA | 0.296 | 0.309 | 0.222 | -0.171 | 0.702 | 1.25 | -0.259 | 0.00298 | -0.459 |
| ATCGAAAGGTCGGGGTGAGTATAGAGAAAGGGAA | 2.88 | 3.7 | 3.63 | 1.78 | 3.77 | 3.06 | 1.35 | 3.1 | 1.52 |
| AGAACGAGGGCAAGGAGTTGATAGCACGGGTGGC | 0.992 | 1.21 | 1.49 | 1.12 | 0.867 | 0.885 | -0.277 | 3.32 | 1.93 |
| CGTCCAATGTCAAAGGTCAGTGAAGAGATGACGG | 4.3 | 5.61 | 5.43 | 1.04 | 6.57 | 2.97 | 0.388 | 3.72 | 1.07 |
| TGGATGAGGTTATAAGATCAGGGAACGTTGCAAA | 0.465 | 1.53 | 1.24 | 0.341 | 1.97 | 1.91 | 0.397 | 1.04 | 0.65 |
| CCGAGTAGGTTATGGGGCATTCATGCAACGGTGA | 0.909 | 0.699 | 0.725 | 0.0977 | 0.697 | 0.148 | -0.334 | 0.118 | 0.21 |
| TCATATAGGTAAACAGGTGAAACTCCGTAAGTTA | 0.92 | 0.806 | 0.575 | 1.37 | 1.47 | 0.984 | 0.268 | 1.19 | 0.307 |
